Assay results as given in the supplement of paper PMC6992640.

system: WHIM30 (cells of a triple-negative basal-like breast cancer xenograft); assay: cell viability of combination (% of vehicle); higher = less cytotoxic; settings: 1 µM; 72 h; partner dose: 10 nM
Method: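 PDX cells were treated for 72 h with each drug at 1 µM plus carfilzomib (10 nM; 100 nM for WHIM2). Luciferase viability is expressed as percent of vehicle.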

In order of falling “cell viability of combination” value:
1. CCN(CC)CCNC(=O)c1c(C)[nH]c(C=C2C(=O)Nc3ccc(F)cc32)c1C [Sunitinib] + CC(C)C[C@H](NC(=O)[C@H](CCc1ccccc1)NC(=O)CN1CCOCC1)C(=O)N[C@@H](Cc1ccccc1)C(=O)N[C@@H](CC(C)C)C(=O)[C@@]1(C)CO1 [Carfilzomib]  33.2
2. CC(C)C(=O)OCC(=O)[C@@]12O[C@H](C3CCCCC3)O[C@@H]1C[C@H]1[C@@H]3CCC4=CC(=O)C=C[C@]4(C)[C@H]3[C@@H](O)C[C@@]12C [Ciclesonide] + CC(C)C[C@H](NC(=O)[C@H](CCc1ccccc1)NC(=O)CN1CCOCC1)C(=O)N[C@@H](Cc1ccccc1)C(=O)N[C@@H](CC(C)C)C(=O)[C@@]1(C)CO1 [Carfilzomib]  31.2
3. CO[C@H]1C[C@@H]2CC[C@@H](C)[C@@](O)(O2)C(=O)C(=O)N2CCCC[C@H]2C(=O)O[C@H]([C@H](C)C[C@@H]2CC[C@@H](O)[C@H](OC)C2)CC(=O)[C@H](C)/C=C(\C)[C@@H](O)[C@@H](OC)C(=O)[C@H](C)C[C@H](C)/C=C/C=C/C=C/1C [Rapamycin (Sirolimus)] + CC(C)C[C@H](NC(=O)[C@H](CCc1ccccc1)NC(=O)CN1CCOCC1)C(=O)N[C@@H](Cc1ccccc1)C(=O)N[C@@H](CC(C)C)C(=O)[C@@]1(C)CO1 [Carfilzomib]  25.8
4. O=C(c1ccc(F)c(F)c1Nc1ccc(I)cc1F)N1CC(O)(C2CCCCN2)C1 (stereo not given) [Cobimetinib] + CC(C)C[C@H](NC(=O)[C@H](CCc1ccccc1)NC(=O)CN1CCOCC1)C(=O)N[C@@H](Cc1ccccc1)C(=O)N[C@@H](CC(C)C)C(=O)[C@@]1(C)CO1 [Carfilzomib]  24.7
5. COc1cc2c(Oc3ccc(NC(=O)C4(C(=O)Nc5ccc(F)cc5)CC4)cc3F)ccnc2cc1OCCCN1CCOCC1 + CC(C)C[C@H](NC(=O)[C@H](CCc1ccccc1)NC(=O)CN1CCOCC1)C(=O)N[C@@H](Cc1ccccc1)C(=O)N[C@@H](CC(C)C)C(=O)[C@@]1(C)CO1 [Carfilzomib]  22.4
6. COc1ccc2c(O[C@H]3CC4C(=O)N(C)CCCC/C=C\[C@H]5C[C@@]5(C(=O)NS(=O)(=O)C5CC5)NC(=O)[C@@H]4C3)cc(-c3nc(C(C)C)cs3)nc2c1C (stereo not given in full) [Simeprevir] + CC(C)C[C@H](NC(=O)[C@H](CCc1ccccc1)NC(=O)CN1CCOCC1)C(=O)N[C@@H](Cc1ccccc1)C(=O)N[C@@H](CC(C)C)C(=O)[C@@]1(C)CO1 [Carfilzomib]  22.1
7. Cl.OC(CNCC(O)C1CCc2cc(F)ccc2O1)C1CCc2cc(F)ccc2O1 (stereo not given) [Nebivolol] + CC(C)C[C@H](NC(=O)[C@H](CCc1ccccc1)NC(=O)CN1CCOCC1)C(=O)N[C@@H](Cc1ccccc1)C(=O)N[C@@H](CC(C)C)C(=O)[C@@]1(C)CO1 [Carfilzomib]  21.2
8. Clc1ccc(C(Cn2ccnc2)OCc2ccc(Sc3ccccc3)cc2)c(Cl)c1.O=[N+]([O-])O (stereo not given) [Fenticonazole Nitrate] + CC(C)C[C@H](NC(=O)[C@H](CCc1ccccc1)NC(=O)CN1CCOCC1)C(=O)N[C@@H](Cc1ccccc1)C(=O)N[C@@H](CC(C)C)C(=O)[C@@]1(C)CO1 [Carfilzomib]  21.1
9. COc1cc(Nc2c(C#N)cnc3cc(OCCCN4CCN(C)CC4)c(OC)cc23)c(Cl)cc1Cl [Bosutinib (SKI-606)] + CC(C)C[C@H](NC(=O)[C@H](CCc1ccccc1)NC(=O)CN1CCOCC1)C(=O)N[C@@H](Cc1ccccc1)C(=O)N[C@@H](CC(C)C)C(=O)[C@@]1(C)CO1 [Carfilzomib]  20.9
10. Cc1c(Cl)cccc1Nc1ccccc1C(=O)O [Tolfenamic Acid] + CC(C)C[C@H](NC(=O)[C@H](CCc1ccccc1)NC(=O)CN1CCOCC1)C(=O)N[C@@H](Cc1ccccc1)C(=O)N[C@@H](CC(C)C)C(=O)[C@@]1(C)CO1 [Carfilzomib]  20.7
11. CNC(=O)c1cc(Oc2ccc(NC(=O)Nc3ccc(Cl)c(C(F)(F)F)c3)cc2)ccn1.Cc1ccc(S(=O)(=O)O)cc1 [Sorafenib Tosylate] + CC(C)C[C@H](NC(=O)[C@H](CCc1ccccc1)NC(=O)CN1CCOCC1)C(=O)N[C@@H](Cc1ccccc1)C(=O)N[C@@H](CC(C)C)C(=O)[C@@]1(C)CO1 [Carfilzomib]  19.5
12. CCCCc1oc2ccc(NS(C)(=O)=O)cc2c1C(=O)c1ccc(OCCCN(CCCC)CCCC)cc1 [Dronedarone] + CC(C)C[C@H](NC(=O)[C@H](CCc1ccccc1)NC(=O)CN1CCOCC1)C(=O)N[C@@H](Cc1ccccc1)C(=O)N[C@@H](CC(C)C)C(=O)[C@@]1(C)CO1 [Carfilzomib]  19
13. C=CC(=O)Nc1cc(Nc2nccc(-c3cn(C)c4ccccc34)n2)c(OC)cc1N(C)CCN(C)C + CC(C)C[C@H](NC(=O)[C@H](CCc1ccccc1)NC(=O)CN1CCOCC1)C(=O)N[C@@H](Cc1ccccc1)C(=O)N[C@@H](CC(C)C)C(=O)[C@@]1(C)CO1 [Carfilzomib]  17.5
14. CC(C)(C)c1ccc(C(=O)CCCN2CCC(OC(c3ccccc3)c3ccccc3)CC2)cc1 [Ebastine] + CC(C)C[C@H](NC(=O)[C@H](CCc1ccccc1)NC(=O)CN1CCOCC1)C(=O)N[C@@H](Cc1ccccc1)C(=O)N[C@@H](CC(C)C)C(=O)[C@@]1(C)CO1 [Carfilzomib]  15.8
15. CC(C)COc1ccc(CNC(=O)N(Cc2ccc(F)cc2)C2CCN(C)CC2)cc1 [Pimavanserin] + CC(C)C[C@H](NC(=O)[C@H](CCc1ccccc1)NC(=O)CN1CCOCC1)C(=O)N[C@@H](Cc1ccccc1)C(=O)N[C@@H](CC(C)C)C(=O)[C@@]1(C)CO1 [Carfilzomib]  15.8
16. CN1CCCC1CCOC(C)(c1ccccc1)c1ccc(Cl)cc1.O=C(O)C=CC(=O)O (stereo not given) [Clemastine Fumarate] + CC(C)C[C@H](NC(=O)[C@H](CCc1ccccc1)NC(=O)CN1CCOCC1)C(=O)N[C@@H](Cc1ccccc1)C(=O)N[C@@H](CC(C)C)C(=O)[C@@]1(C)CO1 [Carfilzomib]  15.5
17. COC(=O)C1=C(C)NC(C)=C(C(=O)OC2CCCN(Cc3ccccc3)C2)C1c1cccc([N+](=O)[O-])c1.Cl (stereo not given) [Benidipine HCl] + CC(C)C[C@H](NC(=O)[C@H](CCc1ccccc1)NC(=O)CN1CCOCC1)C(=O)N[C@@H](Cc1ccccc1)C(=O)N[C@@H](CC(C)C)C(=O)[C@@]1(C)CO1 [Carfilzomib]  13.6
18. [O-]n1ccccc1=S.[O-]n1ccccc1=S.[Zn+2] [Zinc Pyrithione] + CC(C)C[C@H](NC(=O)[C@H](CCc1ccccc1)NC(=O)CN1CCOCC1)C(=O)N[C@@H](Cc1ccccc1)C(=O)N[C@@H](CC(C)C)C(=O)[C@@]1(C)CO1 [Carfilzomib]  13.4
19. CCC(NC(=O)C(C)NC)C(=O)N1CC(O)CC1Cc1c(-c2[nH]c3cc(F)ccc3c2CC2CC(O)CN2C(=O)C(CC)NC(=O)C(C)NC)[nH]c2cc(F)ccc12 (stereo not given) + CC(C)C[C@H](NC(=O)[C@H](CCc1ccccc1)NC(=O)CN1CCOCC1)C(=O)N[C@@H](Cc1ccccc1)C(=O)N[C@@H](CC(C)C)C(=O)[C@@]1(C)CO1 [Carfilzomib]  11.4
20. CC(=O)C1(O)Cc2c(O)c3c(c(O)c2C(OC2CC(N)C(O)C(C)O2)C1)C(=O)c1ccccc1C3=O.Cl (stereo not given) [Idarubicin HCl] + CC(C)C[C@H](NC(=O)[C@H](CCc1ccccc1)NC(=O)CN1CCOCC1)C(=O)N[C@@H](Cc1ccccc1)C(=O)N[C@@H](CC(C)C)C(=O)[C@@]1(C)CO1 [Carfilzomib]  5.43
